# High-throughput results as filed in PubChem BioAssay.
# Only some compounds are listed: those with a hit (about 5.4% of all), similar ones and a draw of the others.
# ALR inh = inhibitors of human ALR sulfhydryl oxidase, primary screen, biochemical, H2O2 detection, HRP-luminol luminescence, single point | inhibition, % (no concentration beside the values) | AID 485317, 2010 | 290,000 compounds, 3.8% hits | purified ALR, DTT oxidation | FAD-linked sulfhydryl oxidase ALR (Homo sapiens), P55789;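 active means mean replicate inhibition above about 79%, with every replicate also reaching it, limit read from the data; inconclusive means only one of the two criteria met; inactive means mean below limit and not every replicate reaching it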
# Target sequence (P55789 whole entry, looked up): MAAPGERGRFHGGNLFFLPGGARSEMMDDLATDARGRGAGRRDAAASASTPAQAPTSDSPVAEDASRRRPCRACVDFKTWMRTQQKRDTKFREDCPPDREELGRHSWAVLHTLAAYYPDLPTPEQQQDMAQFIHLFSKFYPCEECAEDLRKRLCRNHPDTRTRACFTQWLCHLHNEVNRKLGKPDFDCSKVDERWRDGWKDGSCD
# Calb FLC = C. albicans growth inhibition with fluconazole, primary screen, CaCi-2 strain, Alamar Blue fluorescence; C. albicans CaCi-2 (fluconazole-resistant clinical isolate) + fluconazole, 48 h; growth inhibition, % (no concentration beside the values); 300,000 compounds, 0.57% hits; AID 1979, 2009;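 active means growth inhibition above about 58% in most replicates, limit read from the data, passing the limit was not always enough; inconclusive means exactly half the replicates above a set limit; inactive means most replicates below a set limit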;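 further: all wells also contain fluconazole at 8 µg/ml as a sub-toxic cotreatment; 0% = median of DMSO wells and 100% = median of geldanamycin control wells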
# CSC inhib = cancer stem cell viability inhibitors, primary screen, luminescence; inhibition, % at 7.5 µM; AID 2717, 2010; 300,000 compounds, 1.1% hits; cancer stem cell-like cells viability; in the data active means inhibition above about 75%; inconclusive means no clear call, values can overlap the other calls; tested in HMLE shEcad cells
# PP5 primary = PP5 phosphatase inhibitors, primary screen, biochemical, fluorescence; Serine/threonine-protein phosphatase 5 (Homo sapiens), P53041; purified PP5c, OMFP substrate fluorescence; inhibition, % at 6.7 µM; 320,000 compounds, 0.18% hits; AID 1987, 2009;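 active means inhibition above the campaign's mean inhibition across all tested compounds plus 3 SD, cut at about 9.5% in these data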;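 further: 0% = DMSO only and 100% = 100 µM cantharidin control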
# PP1 inh = PP1-alpha phosphatase inhibitors, primary screen, counter-screen for PP5 inhibitor project, biochemical, fluorescence, OMFP substrate, single point; Serine/threonine-protein phosphatase PP1-alpha catalytic subunit (Homo sapiens), P62136; purified PP1alpha; inhibition, % at 6.7 µM; 320,000 compounds, 0.9% hits; AID 2235, 2010;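 active means inhibition above the mean inhibition of all tested compounds plus 3 SD, computed separately for each screening campaign, cut at about 15% in these data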
# Target sequence (P62136 whole entry, looked up): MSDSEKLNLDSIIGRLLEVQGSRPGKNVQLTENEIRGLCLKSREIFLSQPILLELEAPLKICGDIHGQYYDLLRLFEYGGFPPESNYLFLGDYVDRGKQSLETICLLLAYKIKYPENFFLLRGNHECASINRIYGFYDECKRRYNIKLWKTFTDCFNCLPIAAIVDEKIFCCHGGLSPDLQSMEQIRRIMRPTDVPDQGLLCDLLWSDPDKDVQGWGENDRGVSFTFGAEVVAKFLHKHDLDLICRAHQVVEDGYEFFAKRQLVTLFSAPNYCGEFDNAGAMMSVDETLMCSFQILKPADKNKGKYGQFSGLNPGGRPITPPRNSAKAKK
# * hit, by the source's call; ? = inconclusive; . = not tested or not shown.
SMILES,ALR inh,Calb FLC,CSC inhib,PP5 primary,PP1 inh
COc1cccc(N2CCN(CC(=O)Nc3nnc(-c4ccccc4)s3)CC2)c1,-32.9,-4.4,.,3.8,2.4
Cn1ccc(C(=O)N2CCCc3ccccc32)n1,-5.5,0.5,0.5,1.2,2.2
CC1(C)Cc2c(C#N)c(N3CCOCC3)nc(Cc3ccccc3)c2CO1,-9.2,-10.8,-12.6,-0.4,-0.4
COc1cc(/C=C2/C(=O)CNC2=O)ccc1O,99.0*,-2.7,-20.6,2.0,-6.5
COc1ccc(OCC(=O)Nc2ccc3c(c2)CCC3)cc1,-0.5,.,14.7,4.7,5.0
CC(C)Cc1ccc(C(C)C(=O)Nc2ccc(O)cc2)cc1 (stereo not drawn),71.5,12.3,16.7,6.5,0.5
C/C(CC(=O)Nc1ccc2ccccc2c1)=N\NC(=O)c1ccc(O)c(O)c1,99.4*,-6.6,2.0,4.1,0.5
Oc1ccc(/C=N/N=C/c2ccc(O)c(O)c2)cc1O,99.0*,-2.6,40.7,-1.4,-1.1
NC(=O)CC12CC3CC(C1)CC(CC(N)=O)(C3)C2,-23.2,87.5*,-4.4,0.8,-1.0
Cc1ccc[n+](-c2nc([O-])sc2/C=N/Nc2ccc([N+](=O)[O-])cc2)c1,91.9*,-2.8,-5.6,2.8,-1.9
COc1ccc(N(C(=O)CNC(=O)c2ccco2)C(C(=O)NCC2CCCO2)c2ccc(OC)c(OC)c2)cc1 (stereo not drawn),-3.7,1.1,20.3,-0.4,0.0
CCn1ncc(/C=N\NC(=O)COc2ccccc2)c1C,95.5*,-0.9,-6.9,1.5,0.2
COc1cccc(OC)c1C(=O)Nc1nc2ccc(S(C)(=O)=O)cc2s1,-20.6,-6.1,6.7,-0.2,-1.5
c1ccc(-c2nc(NCC3CCCO3)c3ccccc3n2)nc1 (stereo not drawn),8.3,-38.7,-6.0,1.9,-1.4
CCOC(=O)c1c(C)c(C(=O)NCc2cccnc2)c(C)n1C,0.5,-2.0,-6.0,3.7,1.7
Oc1nc(Nc2cccc(Cl)c2)sc1/C=C1\C=Nc2ccccc21,-1.1,-0.9,108.7*,5.5,4.8
CS(=O)(=O)c1ccc2c(c1)sc1nc(=O)c(/C=C3/C=CC(=O)C(O)=C3)c(N)n12,90.0*,-6.4,19.2,2.9,-2.4
Cn1c(=O)c2c(nc(OC/C=C/c3ccccc3)n2C)n(C)c1=O,1.6,-4.0,-8.6,1.6,0.0
CCCCCC(=O)N/N=C/c1cc(Br)c(O)c(OC)c1,99.3*,-0.3,.,-1.0,-3.8
CC1=CC(c2ccc(Cl)cc2)n2nc(NS(=O)(=O)c3ccc(C)cc3)nc2N1 (stereo not drawn),96.4*,23.3,-6.4,2.3,1.9
c1ccc2c(NC3CCCC3)nnc(NC3CCCC3)c2c1,98.4*,-11.3,7.9,-1.0,1.2
Cc1sc(N)nc1-c1c(C)n(C)c2ccccc12,99.1*,-6.7,-6.5,.,.
CCCCc1c(O)nc(SCC(=O)N2CCCCC2)n(-c2ccccc2C)c1=O,12.2,2.5,-5.5,-6.9,1.6
Cc1c(-c2cccc(Cl)c2)nc2ccccc2c1C(=O)OC/C(O)=C(\C#N)c1nc2ccccc2[nH]1,.,22.6,97.7*,1.2,-0.9
COc1ccc(N2CCN(C(=O)NCc3ccc(OC)c(OC)c3)CC2)cc1,88.6*,13.5,-1.1,3.3,-3.5
SMILES,ALR inh,Calb FLC,CSC inhib,PP5 primary,PP1 inh
COc1ccc(OC)c(C2c3[nH]c4ccccc4c3C[C@H]3C(=O)N(CCCOC(C)C)CC(=O)N23)c1 (stereo partly drawn),.,-3.4,-19.4,0.9,-1.5
CCCCC1=CC2=C(c3ccco3)C(=O)C(C)(OC(=O)c3ccc(OC)cc3)C(=O)C2=CN1Cc1ccccc1 (stereo not drawn),.,9.1,16.3,0.1,13.0
S=c1[nH]nc(-c2ccc(Cl)cc2)n1/N=C/c1ccco1,15.8,44.7,8.9,0.6,-2.8
CC(C)(C)c1nnc(N/N=C/c2cc(Br)ccc2O)n(N)c1=O,-8.7,-32.5,112.1*,2.5,11.4
CCCn1c(/N=C/c2ccccc2O)nc2ccccc21,-6.0,?,7.6,-6.2,-3.4
COc1cccc(N2CCN(C(=O)CCC(=O)N3CCOc4ccc(C)cc43)CC2)c1,88.8*,-4.7,4.4,1.9,5.6
CCOc1cc(CNc2ccc(N3CCCCC3)cc2)cc(Br)c1OCC(=O)NC(C)(C)C,32.4,-10.0,44.9,3.8,6.1
O=c1c2ccccc2nc(COc2ccccc2)n1/N=C/c1ccc(O)cc1O,77.0*,56.9,67.1,1.9,-2.9
Cn1cccc1Cc1nnc(SCC(=O)N2CCCCCC2)n1-c1ccc(F)cc1,.,4.2,26.1,-0.4,0.5
COc1ccccc1N1CCN(C(=O)CSc2ccccc2)CC1,98.7*,15.3,-1.1,2.9,-1.7
CC1(NC(=O)CCc2ccccc2)CCN(CCCc2ccccc2)C1=O (stereo not drawn),-11.5,.,-2.9,-0.3,-5.7
CCC(=O)Nc1cc(C(=O)OCC(=O)c2ccc(Cl)cc2Cl)ccc1C,-0.6,-6.3,-17.8,2.9,-2.8
Cc1ccc(Cn2ccsc2=NC(=O)CCl)cc1,97.0*,-30.3,-2.5,-0.1,-4.0
Cc1ccc(-n2nnnc2-c2ccccc2)cc1,-8.6,22.3,3.4,-1.5,-3.0
CCCS(=O)(=O)c1c(S(=O)(=O)CCC)c2cc(CC)ccn2c1C(=O)OC,-69.1,8.9,3.0,1.1,2.1
COc1cccc(C2c3[nH]c4ccccc4c3C[C@H]3C(=O)N(C4CC4)CC(=O)N23)c1 (stereo partly drawn),2.9,-2.3,1.0,-0.6,-2.5
CNC(=S)NN(c1ccccc1)c1ccccc1,95.3*,1.4,-6.0,-2.0,-1.7
NC(=O)N/N=C\c1cc(Br)ccc1O,5.3,4.4,.,0.9,0.8
Cc1ccc(C(=O)CC(=O)c2ccc(C(C)(C)C)cc2)cc1,0.2,108.5*,15.8,1.4,-4.3
CNc1nc(N)c(C(=O)C23CC4CC(CC(C4)C2)C3)s1,98.4*,-5.4,48.0,1.1,0.2
CCCCC1=CC2=C(c3ccco3)C(=O)C(C)(OC(=O)c3ccc(OC)cc3)C(=O)C2=CN1Cc1ccc2c(c1)OCO2 (stereo not drawn),-28.6,19.7,-3.0,1.6,24.1*
O=C(O)CCC(=O)Nc1ccc(C(=O)OCC(=O)c2ccc(Cl)cc2Cl)cc1,96.5*,35.2,-4.4,0.4,-2.7
CC(=O)Nc1ccc(C(=O)n2cnc3cc(C)c(C)cc32)cc1,98.7*,-2.6,-14.0,3.6,0.3
COc1cccc(C(=O)NC(=S)N2c3ccccc3CC2C)c1OC (stereo not drawn),2.3,-1.7,-7.7,2.6,-0.2
CC1CC(C)CN(C(=O)C2CCC(CNc3c(N4CCCCC4)c(=O)c3=O)CC2)C1 (stereo not drawn),-1.9,-0.2,-17.2,-0.7,-1.6
SMILES,ALR inh,Calb FLC,CSC inhib,PP5 primary,PP1 inh
CCN1/C(=C/c2ccc3ccccc3[n+]2CCCS(=O)(=O)[O-])C=Cc2cc(C)ccc21,16.7,-3.6,19.4,.,.
NC(=O)C1CCN(c2ncccc2[N+](=O)[O-])CC1,0.0,-1.9,-9.3,0.5,-5.0
O=[N+]([O-])c1ccc(O)c(Nc2ncnc3ccccc23)c1,14.3,45.3,13.0,-0.2,0.2
O=Cc1c(Sc2ccccc2)nc2ccccn2c1=O,97.7*,26.0,7.5,-2.4,1.0
NC(=O)c1ccc(CSc2nc3ccccc3s2)cc1,92.2*,2.9,7.7,1.4,-0.4
COc1cc(-c2cc(-c3ccc(O)cc3)nc(N)c2C#N)ccc1O,96.7*,9.2,-10.6,5.2,-1.1
